From article PMC7862700, “An all-to-all approach to the identification of sequence-specific readers for epigenetic DNA modifications on cytosine”

Experiments:
Experiment in all cases: DAPPL (digital affinity profiling via proximity ligation, sequencing); 10 mM Tris-HCl pH 7.5, 50 mM NaCl, 1 mM DTT, 4% glycerol, room temperature, 30 min; GST-TFs on glutathione beads, 16-mer random dsDNA library, 0.1% formaldehyde crosslink after washing; high values mean tight binding
Details in all cases: protein: recombinant; tags: N-terminal GST; dsDNA, one strand shown
FLI1 = target: T1, FLI1 (Homo sapiens, UniProt Q01543 1-452)
T1 sequence: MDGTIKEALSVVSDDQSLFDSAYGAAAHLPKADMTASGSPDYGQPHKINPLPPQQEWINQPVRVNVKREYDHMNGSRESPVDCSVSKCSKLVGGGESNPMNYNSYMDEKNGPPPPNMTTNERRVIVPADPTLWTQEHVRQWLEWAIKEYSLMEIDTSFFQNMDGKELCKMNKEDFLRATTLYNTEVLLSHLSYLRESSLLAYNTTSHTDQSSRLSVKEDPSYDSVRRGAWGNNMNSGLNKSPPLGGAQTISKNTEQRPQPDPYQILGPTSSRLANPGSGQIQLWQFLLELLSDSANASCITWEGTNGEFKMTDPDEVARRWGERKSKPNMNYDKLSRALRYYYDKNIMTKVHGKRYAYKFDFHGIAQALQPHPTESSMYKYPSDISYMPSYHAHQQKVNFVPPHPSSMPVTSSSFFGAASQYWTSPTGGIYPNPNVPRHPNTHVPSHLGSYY
Outline: (§1)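 The binding signal reported is, for every hexamer, its read frequency for a factor over its read frequency for the tag-only sample. Reads came from pools of yeast-expressed, GST-fused human transcription factors on glutathione beads, barcoded with DNA and mixed with that sample, which were incubated with 200 nmole of a random double-stranded 16-mer DNA library in Tris/NaCl/DTT/glycerol buffer at room temperature for 30 min. After washing, the pools were crosslinked with 0.1% formaldehyde, proximity-ligated with BsaI/T4 ligase for 1 h at 37 °C, PCR-amplified and sequenced on an Illumina NextSeq500.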

ELK1 = target: T2, ELK1 (Homo sapiens, UniProt P19419 1-428)
T2 sequence: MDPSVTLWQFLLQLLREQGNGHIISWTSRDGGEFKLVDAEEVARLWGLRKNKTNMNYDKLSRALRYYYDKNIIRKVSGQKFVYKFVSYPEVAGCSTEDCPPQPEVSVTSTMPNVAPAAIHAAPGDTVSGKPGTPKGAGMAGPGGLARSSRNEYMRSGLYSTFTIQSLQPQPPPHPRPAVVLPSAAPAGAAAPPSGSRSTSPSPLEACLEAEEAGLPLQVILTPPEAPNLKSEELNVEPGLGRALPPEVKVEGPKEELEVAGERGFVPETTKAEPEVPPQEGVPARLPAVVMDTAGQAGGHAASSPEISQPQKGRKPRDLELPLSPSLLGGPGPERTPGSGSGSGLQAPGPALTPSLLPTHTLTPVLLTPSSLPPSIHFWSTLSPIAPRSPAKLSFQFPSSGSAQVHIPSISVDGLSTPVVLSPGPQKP
Outline: as §1

GABPA = target: T3, GABPA (Homo sapiens, UniProt Q06546 1-454)
T3 sequence: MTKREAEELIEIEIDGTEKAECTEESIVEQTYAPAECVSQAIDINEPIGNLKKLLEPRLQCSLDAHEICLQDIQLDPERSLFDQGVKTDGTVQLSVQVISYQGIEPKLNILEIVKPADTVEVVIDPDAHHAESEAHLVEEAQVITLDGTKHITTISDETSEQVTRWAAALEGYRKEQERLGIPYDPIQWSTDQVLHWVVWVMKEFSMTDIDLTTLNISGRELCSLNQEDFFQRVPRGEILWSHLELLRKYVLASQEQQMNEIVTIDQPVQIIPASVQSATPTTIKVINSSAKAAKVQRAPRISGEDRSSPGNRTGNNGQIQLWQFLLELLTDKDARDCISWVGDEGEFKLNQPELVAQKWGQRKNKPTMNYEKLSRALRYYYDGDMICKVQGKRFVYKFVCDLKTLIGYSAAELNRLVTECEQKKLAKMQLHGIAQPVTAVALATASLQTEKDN
Outline: as §1

ERG = target: T4, ERG (Homo sapiens, UniProt P11308 1-479)
T4 sequence: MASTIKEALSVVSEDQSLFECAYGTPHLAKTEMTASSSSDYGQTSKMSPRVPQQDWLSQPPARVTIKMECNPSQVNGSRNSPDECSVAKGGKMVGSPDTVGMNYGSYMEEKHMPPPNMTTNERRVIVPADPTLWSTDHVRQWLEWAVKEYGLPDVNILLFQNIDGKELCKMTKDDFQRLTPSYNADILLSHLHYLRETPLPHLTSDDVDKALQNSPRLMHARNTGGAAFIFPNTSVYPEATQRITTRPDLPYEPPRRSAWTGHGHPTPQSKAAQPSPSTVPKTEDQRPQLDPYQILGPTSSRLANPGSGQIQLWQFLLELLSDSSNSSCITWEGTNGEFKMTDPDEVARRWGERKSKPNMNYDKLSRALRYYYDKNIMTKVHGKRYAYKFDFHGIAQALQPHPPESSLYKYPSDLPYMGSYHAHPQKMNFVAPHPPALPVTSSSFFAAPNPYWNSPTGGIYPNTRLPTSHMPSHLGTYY
Outline: as §1

ELF1 = ELF1 (Homo sapiens, UniProt P32519 1-619)
Outline: as §1

EHF = target: T5, EHF (Homo sapiens, UniProt Q9NZC4 1-300)
T5 sequence: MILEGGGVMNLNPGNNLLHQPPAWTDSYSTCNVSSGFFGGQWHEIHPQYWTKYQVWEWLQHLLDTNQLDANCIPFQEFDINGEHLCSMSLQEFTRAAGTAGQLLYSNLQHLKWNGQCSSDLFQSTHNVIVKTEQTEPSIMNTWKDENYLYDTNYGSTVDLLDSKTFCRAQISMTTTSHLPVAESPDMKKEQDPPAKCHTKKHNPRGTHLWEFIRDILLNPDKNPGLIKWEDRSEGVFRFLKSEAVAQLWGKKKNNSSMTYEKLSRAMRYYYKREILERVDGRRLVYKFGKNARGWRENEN
Outline: as §1

SPI1 = SPI1 (Homo sapiens, UniProt P17947 1-270)
Outline: as §1

SPIB = SPIB (Homo sapiens, UniProt Q01892 1-262)
Outline: as §1

ELK3 = target: T6, ELK3 (Homo sapiens, UniProt P41970 1-407)
T6 sequence: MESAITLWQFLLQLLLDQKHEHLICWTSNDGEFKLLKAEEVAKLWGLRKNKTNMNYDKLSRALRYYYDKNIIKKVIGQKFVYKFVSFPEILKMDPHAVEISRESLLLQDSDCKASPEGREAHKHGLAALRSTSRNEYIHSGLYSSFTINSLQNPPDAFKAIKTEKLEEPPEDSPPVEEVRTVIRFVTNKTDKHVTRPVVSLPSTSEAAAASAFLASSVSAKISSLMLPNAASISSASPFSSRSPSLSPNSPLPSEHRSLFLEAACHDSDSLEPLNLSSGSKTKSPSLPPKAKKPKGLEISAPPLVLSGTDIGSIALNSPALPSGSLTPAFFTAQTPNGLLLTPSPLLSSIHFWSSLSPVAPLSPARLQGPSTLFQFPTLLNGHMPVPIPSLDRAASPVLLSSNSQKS
Outline: as §1

SPIB, sequence (Q01892 whole entry): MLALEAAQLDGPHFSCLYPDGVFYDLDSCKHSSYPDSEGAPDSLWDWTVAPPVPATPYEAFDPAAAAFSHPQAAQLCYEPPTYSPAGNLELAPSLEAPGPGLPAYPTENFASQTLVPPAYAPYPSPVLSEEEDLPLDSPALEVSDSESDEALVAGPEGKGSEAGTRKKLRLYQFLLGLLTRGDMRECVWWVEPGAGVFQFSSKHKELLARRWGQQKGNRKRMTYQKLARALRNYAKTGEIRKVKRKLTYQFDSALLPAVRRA
ELF1, sequence (P32519 whole entry): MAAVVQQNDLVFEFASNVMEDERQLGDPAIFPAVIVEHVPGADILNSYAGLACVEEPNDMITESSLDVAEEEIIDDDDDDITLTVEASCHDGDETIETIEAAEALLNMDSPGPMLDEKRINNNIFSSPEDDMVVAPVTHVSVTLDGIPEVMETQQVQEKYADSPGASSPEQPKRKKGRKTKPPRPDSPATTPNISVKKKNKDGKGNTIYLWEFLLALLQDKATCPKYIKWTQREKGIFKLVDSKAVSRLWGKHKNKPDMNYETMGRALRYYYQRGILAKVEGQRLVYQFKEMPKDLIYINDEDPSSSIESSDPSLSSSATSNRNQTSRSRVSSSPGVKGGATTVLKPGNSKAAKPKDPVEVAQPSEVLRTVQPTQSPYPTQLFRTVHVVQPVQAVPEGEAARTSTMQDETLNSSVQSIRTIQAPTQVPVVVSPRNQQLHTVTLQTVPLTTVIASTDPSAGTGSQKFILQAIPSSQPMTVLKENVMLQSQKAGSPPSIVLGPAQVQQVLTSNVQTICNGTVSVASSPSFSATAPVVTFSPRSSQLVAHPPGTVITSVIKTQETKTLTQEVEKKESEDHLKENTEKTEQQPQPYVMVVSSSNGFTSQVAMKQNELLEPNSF

Sequence | binding signal (FLI1) | binding signal (ELK1) | binding signal (GABPA) | binding signal (ERG) | binding signal (ELF1) | binding signal (EHF) | binding signal (SPI1) | binding signal (SPIB) | binding signal (ELK3)
TCAAAA | 1.12 fold enrichment (6-mer frequency, TF over GST control) | 1.12 fold enrichment (6-mer frequency, TF over GST control) | 1.23 fold enrichment (6-mer frequency, TF over GST control) | 1.14 fold enrichment (6-mer frequency, TF over GST control) | 1.19 fold enrichment (6-mer frequency, TF over GST control) | 1.1 fold enrichment (6-mer frequency, TF over GST control) | 1.3 fold enrichment (6-mer frequency, TF over GST control) | 1.15 fold enrichment (6-mer frequency, TF over GST control) | 1.17 fold enrichment (6-mer frequency, TF over GST control)
AGTGCT | 1.47 fold enrichment (6-mer frequency, TF over GST control) | 1.36 fold enrichment (6-mer frequency, TF over GST control) | 1.29 fold enrichment (6-mer frequency, TF over GST control) | 1.37 fold enrichment (6-mer frequency, TF over GST control) | 1.4 fold enrichment (6-mer frequency, TF over GST control) | 1.4 fold enrichment (6-mer frequency, TF over GST control) | 1.91 fold enrichment (6-mer frequency, TF over GST control) | 1.53 fold enrichment (6-mer frequency, TF over GST control) | 1.59 fold enrichment (6-mer frequency, TF over GST control)
TCTTTG | 1.18 fold enrichment (6-mer frequency, TF over GST control) | 1.18 fold enrichment (6-mer frequency, TF over GST control) | 1.2 fold enrichment (6-mer frequency, TF over GST control) | 1.25 fold enrichment (6-mer frequency, TF over GST control) | 1.25 fold enrichment (6-mer frequency, TF over GST control) | 1.21 fold enrichment (6-mer frequency, TF over GST control) | 1.21 fold enrichment (6-mer frequency, TF over GST control) | 1.05 fold enrichment (6-mer frequency, TF over GST control) | 1.31 fold enrichment (6-mer frequency, TF over GST control)
AAGATT | 1.1 fold enrichment (6-mer frequency, TF over GST control) | 1.17 fold enrichment (6-mer frequency, TF over GST control) | 1.18 fold enrichment (6-mer frequency, TF over GST control) | 1.17 fold enrichment (6-mer frequency, TF over GST control) | 1.19 fold enrichment (6-mer frequency, TF over GST control) | 1.16 fold enrichment (6-mer frequency, TF over GST control) | 1.12 fold enrichment (6-mer frequency, TF over GST control) | 1.16 fold enrichment (6-mer frequency, TF over GST control) | 1.04 fold enrichment (6-mer frequency, TF over GST control)
